Experimental data taken from PMC4336329 (PLoS ONE, 2015).
About 14,000 (4.5%) of roughly 310,000 compounds showed an effect of 50% or more. The effect is printed as a negative number. For the sample, strong results were picked, then their nearest neighbours and some compounds at random.

What follows are compounds tested against human ether-à-go-go-related gene (hERG) potassium channel (human, UniProt Q12809) (assay: primary screen, population patch clamp on CHO cells stably expressing hERG; higher = less effect of the substance).
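Note: peak tail current of the secondary pulse compared with the same well before compound.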

Sequence of human ether-à-go-go-related gene (hERG) potassium channel (Q12809 whole entry, looked up): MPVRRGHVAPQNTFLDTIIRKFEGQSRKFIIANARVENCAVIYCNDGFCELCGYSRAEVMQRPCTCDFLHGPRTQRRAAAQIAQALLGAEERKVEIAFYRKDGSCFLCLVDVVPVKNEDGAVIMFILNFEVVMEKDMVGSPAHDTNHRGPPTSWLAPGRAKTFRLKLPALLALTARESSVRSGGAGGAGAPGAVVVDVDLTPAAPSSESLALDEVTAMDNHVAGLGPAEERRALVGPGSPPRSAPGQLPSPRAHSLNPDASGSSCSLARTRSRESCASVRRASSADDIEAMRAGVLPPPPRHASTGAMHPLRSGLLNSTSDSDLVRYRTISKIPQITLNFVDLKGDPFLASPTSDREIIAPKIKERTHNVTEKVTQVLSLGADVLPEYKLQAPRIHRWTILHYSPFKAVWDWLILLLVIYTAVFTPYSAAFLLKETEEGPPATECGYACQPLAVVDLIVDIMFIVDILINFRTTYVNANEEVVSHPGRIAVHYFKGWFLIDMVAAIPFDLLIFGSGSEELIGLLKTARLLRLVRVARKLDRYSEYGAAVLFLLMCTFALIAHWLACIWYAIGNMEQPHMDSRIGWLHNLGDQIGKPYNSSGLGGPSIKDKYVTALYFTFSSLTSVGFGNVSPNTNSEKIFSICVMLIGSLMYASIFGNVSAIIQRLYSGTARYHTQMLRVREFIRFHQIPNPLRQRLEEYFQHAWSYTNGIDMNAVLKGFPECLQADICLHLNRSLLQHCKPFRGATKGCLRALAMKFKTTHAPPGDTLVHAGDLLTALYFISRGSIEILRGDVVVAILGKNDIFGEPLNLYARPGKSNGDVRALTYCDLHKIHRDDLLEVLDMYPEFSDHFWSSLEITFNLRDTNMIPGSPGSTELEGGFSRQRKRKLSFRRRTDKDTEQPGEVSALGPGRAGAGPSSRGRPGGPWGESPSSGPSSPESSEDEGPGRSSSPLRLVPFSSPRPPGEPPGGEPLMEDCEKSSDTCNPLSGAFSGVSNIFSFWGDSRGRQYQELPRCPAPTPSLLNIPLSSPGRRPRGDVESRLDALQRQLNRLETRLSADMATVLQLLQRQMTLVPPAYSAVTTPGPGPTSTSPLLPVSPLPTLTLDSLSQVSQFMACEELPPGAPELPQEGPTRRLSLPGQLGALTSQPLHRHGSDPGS

Structure (SMILES) | hERG current change (%, negative = inhibition) at 10uM
Cc1ccc(NC(=O)CS(=O)(=O)c2cn(CC(=O)N3CCOCC3)c3ccccc23)cc1 | -0.0981%
CN(Cc1nc(-c2cnccn2)no1)CC1(c2ccccc2)CC1(C)C (centres unmarked) | 4.2%
CN(CCCC(=O)NCc1ccco1)S(=O)(=O)c1ccccc1 | -5.89%
Cc1ccc2c(c1)c1c(n2CC(O)CNC(CO)(CO)CO)CCCC1 (centres unmarked) | 0.531%
O=C(NNC(=O)C1CCC1)c1cccc(Cl)c1 | -5.52%
Cc1ccc(/C=C2\SC(=S)N(c3cccnc3)C2=O)cc1 | 18.9%
COC(=O)c1ccc(CN2CCCC(C(=O)Nc3cccc(-n4cccn4)c3)C2)cc1 (centres unmarked) | -27.4%
CCN(CC)CCCn1c2c(c(SCC(=O)Nc3nccs3)nc1=O)CCC2 | -32%
CN1CCN(CC(=O)Nc2nc(-c3ccccc3)cs2)CC1 | -40.4%
Cc1cc(C)c(NC(=O)C2CCCN2CCOC(=O)c2cccc([N+](=O)[O-])c2)c(C)c1.Cl (centres unmarked) | -63.2%
O=C(CC12CC3CC(CC(C3)C1)C2)NC(=S)N1CCCCC1 | 26.6%
CCOC(=O)c1[nH]cnc1C(=O)Nc1ccccc1OC | -2.79%
CC1(C(=O)O)COC(c2ccc(Cl)cc2)OC1 (centres unmarked) | -25.3%
CCC1Oc2ccc(C)cc2N(CC(=O)N2CCOCC2)C1=O (centres unmarked) | 4.58%
CN(CCc1ccccn1)C(=O)Nc1ccc(F)cc1 | 12.7%
COc1ccc(C(CNC(=O)COc2c(C)cc(C)cc2C)N2CCOCC2)cc1 (centres unmarked) | -12.1%
COc1ccc(CNC(=O)C2CC(c3ccccc3[N+](=O)[O-])=NO2)cc1 (centres unmarked) | -27.7%
N#CC(CO)(Cc1ccc(OC(F)F)cc1)c1nc2ccccc2[nH]1 (centres unmarked) | -52%
COc1ccc2cc(N=Cc3nc(-c4ccc(C)cc4)oc3O)cnc2c1 | 1.84%
CCOC(=O)CNc1c(-c2ccccc2)nc2ccc(Cl)cn12 | -64.4%
O=C(c1ccc(S(=O)(=O)N2CCOCC2)cc1)N1CCc2ccccc2C1 | -4.25%
N/C(=N\OC(=O)c1ccccc1Cl)c1ccccc1 | -16.2%
Cc1cc(C(=O)C(C)Sc2cccc[n+]2[O-])c(C)n1-c1ccc(Cl)cc1 (centres unmarked) | -12.8%

Structure (SMILES) | hERG current change (%, negative = inhibition) at 10uM
CC(C)=C1C2CCC1C1C(=O)N(c3ccc(C)c(C)c3)C(=O)C21 (centres unmarked) | 3.55%
COc1ccc(C2c3c(oc4ccc(Cl)cc4c3=O)C(=O)N2CCN2CCOCC2)cc1 (centres unmarked) | -81.2%
CCOC(=O)c1c(NC(=O)CSc2nnc(CN3CCOCC3)n2C)sc2c1CCCC2 | -30%
Cc1ccc(NC(=O)CCc2nnc3ccc(NCc4ccco4)nn23)cc1F | -70.9%
Cc1cc([N+](=O)[O-])ccc1NC(=O)CN1CCN(Cc2ccccc2)CC1 | -73.9%
CCCS(=O)(=O)N1CCCC(C(=O)N2CCC3(CC2)OCCO3)C1 (centres unmarked) | 15.7%
CCc1ccc(-n2c(SCc3cc(=O)n4cc(Br)ccc4n3)nc3[nH]ncc3c2=O)cc1 | -51%
O=C(COC(=O)c1c[nH]c2ccccc12)Nc1ccc([N+](=O)[O-])cc1 | -0.338%
c1ccc(-c2cnc(CSc3ncnc4sccc34)o2)cc1 | 7.1%
Cc1ccc(S(=O)(=O)NC(C)C(c2cccs2)N2CCN(C)CC2)cc1 (centres unmarked) | -18%
COCCn1c(Cc2ccccc2)nnc1SCC(=O)N1CCCCC1C (centres unmarked) | 7.49%
O=C(Nc1cc(C(=O)N2CCCC2)ccc1N1CCCC1)c1ccccc1F | -74.6%
Cc1ccc(S(=O)(=O)c2nc(-c3ccccc3)oc2NCCN2CCOCC2)cc1 | 3.12%
Cc1cc(NC(=O)C2CCCN2C(=O)Nc2c(C)cccc2C)ccc1-n1cnnn1 (centres unmarked) | -10.9%
COC(=O)c1ccc(N2CCOCC2)c(NC(=O)c2ccco2)c1 | 1.95%
COc1ccccc1N1CCN(C(=O)CCNS(=O)(=O)c2ccc(Br)s2)CC1 | -31.3%
CC1CCN(CCC(=O)N2CCCc3c2c(=O)oc2ccc(O)cc32)CC1 | -14%
CCOCCCNC(=O)CCC(=O)NNc1nc2ccccc2c2nc(-c3ccccc3)nn12 | -47.5%
CC1CN(Cc2ccccc2)c2nc3c(c(=O)n(CC(N)=O)c(=O)n3C)n2C1 (centres unmarked) | 14.5%
Cc1cccc(OCC(=O)Nc2ccccc2N2CCCCC2)c1 | 2.17%
O=C(CSc1nnnn1-c1cccnc1)NCc1cccs1 | 9.62%
COc1ccc(N2CC(C(=O)N3CCN(Cc4ccc5c(c4)OCO5)CC3)CC2=O)cc1 (centres unmarked) | -19%
Cc1nn(-c2ccccc2)c(N2CCCC2)c1C=O | 2.49%

Structure (SMILES) | hERG current change (%, negative = inhibition) at 10uM
COc1ccccc1/C=C/C=N/n1c(-c2ccc(F)cc2)n[nH]c1=S | 6.25%
CC1CCN(CC(O)CN2c3ccccc3Sc3ccccc32)CC1 (centres unmarked) | -59.2%
CCOc1ccc(-n2c(-c3ccccc3)c[n+]3c2CCC3)cc1.[Br-] | -54%
O=C(/C=C/c1ccc(Cl)cc1Cl)N1CCN(c2ccccc2[N+](=O)[O-])CC1 | -72.7%
O=C(NCc1ccco1)c1ccc(S(=O)(=O)c2cccc(S(=O)(=O)N3CCOCC3)c2)cc1 | 2.58%
O=C(N/N=C/c1cccnc1)c1ccc(NC(=O)c2ccc(F)cc2)cc1 | 8.2%
O=C(NCc1cccs1)C1CCN(S(=O)(=O)c2cccc([N+](=O)[O-])c2)CC1 | -15.7%
CN(C)CC/C=C1/c2cc(F)ccc2Sc2ccc(Cl)cc21.Cl | -34.5%
CCN(CC)C(=S)NC(=O)Cc1ccccc1 | 16.1%
Cc1ccc(S(=O)(=O)N(CC2CO2)c2ccccc2[N+](=O)[O-])cc1 (centres unmarked) | 13.1%
CCn1nc(C)c(NC(=O)c2ccc(Cl)cc2)c1C | 5.72%
CN(C)c1ccc(C(=O)/C=C/c2ccccc2)cc1 | 8.65%
Cc1ccc(Nc2cc(C)nc(NCc3ccccc3)n2)cc1 | -5.08%
CCCN(CCC)CCN1C(=O)C2C(C(=O)Nc3ccc(C)cc3)C3C=CC2(O3)C1C(=O)NC1CCCCC1 (centres unmarked) | -30.2%
O=C(CN1N=C(c2ccccc2)CCC1=O)NCCN1CCc2ccccc2C1 | -15.7%
CCc1ccc(NC(=O)c2cnn(-c3ccccc3)c2C2CCNCC2)cc1.Cl | -60%
O=C(Nc1ccccc1N1CCOCC1)c1ccc2c(c1)C(=O)N(Cc1ccncc1)C2=O | -58.8%
CCCC(=O)Nc1ccc2c(c1)nc1n2CCOC1 | 6.13%
COc1ccc(CN2CCSCC2)cc1O | 14.4%
O=C1c2ccccc2C(=O)c2c1cccc2N1CCN(C/C=C/c2ccccc2)CC1 | -7.23%
CC1CCN(C(=S)c2ccc(O)cc2)CC1 | -14.1%
CC(=O)c1ccc(Nc2cc(C)nc3ccc(C)cc23)cc1 | -74.5%
CCN(CC)c1ccc(/C=C(/C#N)C(=O)NCc2ccccc2)o1 | 2.6%

Structure (SMILES) | hERG current change (%, negative = inhibition) at 10uM
CN(C)C(=O)CSc1nnc(NC(=O)CCc2ccccc2)s1 | -5.24%
O=C(NCCCn1ccnc1)/C(=C\c1cccs1)NC(=O)c1ccccc1 | -69%
N#Cc1ncc(-c2ccc3c(c2)OCCOCCOCCOCCO3)nc1C#N | -69%
O=C(COC(=O)c1cccnc1Cl)NCC1CCCO1 (centres unmarked) | 10.8%
CCOc1ccc(C(=O)Nc2cc(S(=O)(=O)Nc3ccccc3Cl)ccc2N2CCOCC2)cc1 | 6.95%
CCN(CC)CCC(=O)N1c2ccccc2CCc2ccc(NC(=O)OC)cc21.Cl | -8.57%
O=C(CN1CCN(c2ccc([N+](=O)[O-])cc2)CC1)Nc1nccs1 | -65.6%
O=C(NC1CCN(C(=O)c2cccs2)CC1)c1ccccc1 | -19.3%
COc1ccc(C(CNC(=O)c2cc3c(s2)CCC(C)C3)N2CCCC2)cc1 (centres unmarked) | -57.7%
O=C(NCCCn1ccnc1)C(Cc1ccccc1)N1C(=O)c2ccccc2C1=O (centres unmarked) | -34.5%
Cc1cc(N(CN2CCCC2=O)C(=O)c2ccc(OC(C)C)cc2)no1 | -2.94%
Cc1c(OC(C)C(=O)NCCCN2CCOCC2)ccc2c1oc(=O)c1ccccc12 (centres unmarked) | 6.19%
CC(=O)c1ccc(N2CCN(C(=O)c3ccc4c(c3)OCO4)CC2)cc1 | -45.4%
COC(=O)c1ccc(COC(=O)CNC(=O)c2ccco2)cc1 | 17.3%
O=C1CCCC(O)=C1N=Nc1cccc(S(=O)(=O)N2CCOCC2)c1 | -1.24%
O=C(c1cccs1)C1CN2CCC1CC2 (centres unmarked) | -4.77%
O=C(NCc1ccc2c(c1)OCO2)c1nn(-c2ccccc2)c(=O)c2ccccc12 | -35.1%
Cl.O=C(O)c1ccc2nc(CO)[nH]c2c1 | 11.2%
Cc1cc(O)cc(C)c1Cl | -2.78%
c1ccc(-c2nnc(SCc3nc4ccccc4[nH]3)n2Cc2ccco2)nc1 | -8.18%
